High-throughput results deposited in PubChem BioAssay by several laboratories.
KLF5 inhibitor: inhibitors of KLF5 expression. DLD-1 KLF5 promoter-luciferase reporter, luminescence. inhibition, % at 5 µM. 0.23% of 290,000 active. AID 1700;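 active = inhibition above a per-plate limit of that plate's mean compound inhibition plus 3 SD, cut at about 60% in these data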;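 note: 0% = DMSO wells and 100% = LY294002 at 200 µM; higher means less KLF5 promoter-driven luciferase light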
APP 5UTR inh: APP translation inhibition; AID 1285; 0.82% of 190,000 active; inhibition, % at 2 µM; SH-SY5Y APP 5'UTR-luciferase reporter, luminescence;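 active = inhibition above a set limit, derived from the sample mean plus 3 SD, cut at about 45% in these data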
aSyn UTR inh: 5' untranslated region of α-synuclein, MLPCN primary screen; inhibition, % (tested at 7.5 µM); alpha-synuclein 5'UTR reporter, inhibitor activity; AID 1813; 0.82% of 300,000 active; in the data active = inhibition above about 60%;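 note: H4 neuroglioblastoma cells stably carrying SNCA 5'UTR luciferase fusion; 0% = DMSO wells and 100% = positive control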
Ba/F3 V617F tox: loss of viability in JAK2V617F-driven Ba/F3 cells; inhibition, % at 5.6 µM; 1.1% of 220,000 active; Ba/F3 EpoR-JAK2V617F viability, ATP luminescence;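 active = inhibition above the campaign mean plus 3 SD over all tested compounds, cut at about 24% in these data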;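 note: cytokine-independent growth of Ba/F3 cells driven by EpoR plus mutant JAK2; 0% = DMSO-treated cells and 100% = JAK inhibitor I control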
BaF3 parental: counter-screen for JAK2V617F inhibitors: parental Ba/F3 viability inhibitors; CellTiter-Glo ATP luminescence; inhibition, % at 5.6 µM; 1.1% of 220,000 active; AID 1486;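 active = inhibition above a per-campaign cutoff, the mean inhibition of all tested compounds plus 3 SD, cut at about 27% in these data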;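 note: 0% = DMSO wells and 100% = JAK Inhibitor I control wells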
IEC-6 cytotox: counter-screen for KLF5 inhibitors: cytotoxicity in IEC-6 cells | 0.78% of 290,000 active | IEC-6 cytotoxicity, luminescence viability | AID 1825 | inhibition, % at 5 µM; in the data active = inhibition above about 22%;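 note: 0% = plate median of test compound wells and 100% = cytotoxic reference compound wells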
The depositor's hits bear a star; ? = inconclusive; . = not tested or not shown. Hits are enriched below; roughly 2.2% of the tested compounds scored in any of these assays.

SMILES	KLF5 inhibitor	APP 5UTR inh	aSyn UTR inh	Ba/F3 V617F tox	BaF3 parental	IEC-6 cytotox
CCN1CCN(c2nc(Nc3ccc(C)c(C)c3)nc(N)c2[N+](=O)[O-])CC1	-1.1	-0.9	-2.8	-2.6	-2.9	1.5
Cc1ccc(OCCN(C)C(=O)C2CCC(=O)N(Cc3ccccc3F)C2)cc1 (configuration not stated)	-17.6	.	-8.6	.	.	3.7
Cc1ccc(-c2cc(=O)c3cc(F)ccc3[nH]2)cc1	-21.9	-6.1	-40.7	0.5	4.5	-6.1
N#CCC(=O)N/N=C/c1cn(Cc2ccc(Cl)c(Cl)c2)c2ccccc12	7.7	.	?	-3.8	-5.2	-1.6
CC(CCc1ccccc1)OS(N)(=O)=O (configuration not stated)	-38.1	.	21.5	.	.	-5.3
CC(C)(C)C1CCC(OC(=O)C[N+]2(C)CCCCC2)CC1 (configuration not stated)	-14.6	8.2	-4.0	32.1*	40.5*	-3.2
COC(=O)c1cc(S(=O)(=O)N2CCN(c3ccc(C(C)=O)cc3)CC2)c[nH]1	6.8	.	-48.5	.	.	1.9
CC1=NN(c2nc(-c3ccc(C)cc3)cs2)C(=O)C1N=Nc1ccc(C(N)=O)cc1 (configuration not stated)	-47.6	33.3	86.5*	-4.7	3.1	-0.9
COc1ccc(Cl)cc1NC(=O)C/C(C)=N/NC(=O)COc1ccc(C)cc1	-1.1	.	1.4	.	.	0.7
Cc1ccc(-c2cc(C(F)F)n3ncc(C(=O)N4CCc5ccccc54)c3n2)cc1	-19.4	87.4*	25.2	2.6	1.4	5.2
O=S(=O)(NCC1CCCO1)c1ccc(-c2ccc(S(=O)(=O)NCC3CCCO3)cc2)cc1 (configuration not stated)	35.4	6.3	-21.9	52.4*	80.0*	3.1
O=C(O)c1ccccc1C(=O)N1CC=C(c2ccccc2)CC1	-34.5	3.7	-12.0	16.4	38.3*	-2.2
Cc1ccc2nc(/C(C#N)=C\c3ccc([N+](=O)[O-])o3)[nH]c2c1	1.2	5.9	-24.2	9.4	-1.7	0.8
N=c1c2c(n(Cc3ccc(Cl)cc3)c3c1CCC3)CCC2	38.4	-2.5	54.4	95.3*	72.6*	6.0
C(=C\c1ccc2ccccc2n1)/c1ccccc1	-108.0	-175.5	66.9*	0.3	1.6	5.0
COc1cccc(/C=N/NC(=O)c2ccc(=O)[nH]n2)c1O	-5.8	.	-6.6	0.3	-0.5	1.6
Cc1ccc(-n2ncc3c(NCCCN4CCCC4=O)ncnc32)c(C)c1	-9.9	1.8	-12.0	0.7	47.1*	-4.6
O=C(CSc1nnc(-c2ccc(Br)cc2)o1)Nc1cccc2ccccc12	-0.8	-2.8	.	-1.2	3.0	-2.4
Nc1c(C(=O)c2ccccc2)sc2nsc(SCCN3CCOCC3)c12	-37.3	.	-157.1	-1.6	3.7	-2.1
O=C(Nn1c(SCc2cccc([N+](=O)[O-])c2)nc2ccccc2c1=O)c1ccccc1	-12.8	-119.2	-145.0	-1.7	1.9	-0.1
CCN(C(=O)CSc1nnc(-c2ccncc2)n1Cc1ccccc1)C1CCS(=O)(=O)C1 (configuration not stated)	-4.1	-12.9	-20.5	-0.3	1.8	-2.0
CC(=O)N1CCc2cc(S(=O)(=O)NCCCN3CCC(C)CC3)ccc21	-52.8	.	1.4	.	.	-0.1
O=C(c1ccccc1)N1CCSc2sccc2C1=O	9.8	28.1	96.8*	2.2	-0.6	1.7
COc1ccc(CCNC(=O)COC(=O)COc2ccc(C#N)cc2)cc1	-21.1	-1.2	13.7	0.7	8.4	-6.9
COc1cccc(-n2cc(CN(C)Cc3nc(Cc4cccc(F)c4)no3)cn2)c1	-4.0	-17.1	3.8	5.9	6.4	4.7
SMILES	KLF5 inhibitor	APP 5UTR inh	aSyn UTR inh	Ba/F3 V617F tox	BaF3 parental	IEC-6 cytotox
COc1cc(SC)ccc1C(=O)N1CCN(c2ccccc2OC)CC1	36.2	14.5	23.7	12.6	19.8	30.6*
CC(C)Oc1ccc(Cc2cnc(N)nc2N)cc1	-8.2	8.6	8.4	10.1	3.5	-3.5
Oc1ccccc1N=Nc1ccccc1O	60.6	83.1*	?	6.1	2.6	-2.7
CC(C)(C)c1ccc(C(=O)Nc2ccc(CC(=O)O)cc2)o1	47.7	.	110.7*	0.2	4.1	0.4
Nn1c(Nc2ccccc2)nc2sc3c(c2c1=O)CCC3	-35.8	-33.5	-60.9	-3.6	-1.1	22.5*
COc1cc(/C=C(\C#N)c2[nH]nc(N)c2C#N)cc(OC)c1O	-9.1	49.0*	21.2	-0.9	5.8	2.6
Cc1ccc(Cn2c(Sc3ncccn3)nc3c2c(=O)[nH]c(=O)n3C)cc1	-5.8	3.2	3.6	-0.8	0.5	-3.7
CC1=CC(C)(C)Nc2ccc(OC(=O)C(C)N3C(=O)c4ccccc4C3=O)cc21 (configuration not stated)	9.3	16.8	18.9	0.7	80.3*	-2.2
Cc1ccc(N(C(=O)CNC(=O)c2ccco2)C(C(=O)NC2CCCCC2)c2cccnc2)cc1C (configuration not stated)	-26.7	.	-14.5	.	.	0.6
CC(OC(=O)c1cccc(S(=O)(=O)N(C)C)c1)C(=O)NCc1ccc2c(c1)OCO2 (configuration not stated)	.	.	14.8	.	.	.
Clc1ccc(CSc2nncn2-c2ccccn2)cc1	-18.0	0.2	1.6	-2.3	6.5	1.8
CN(C)c1ccc(/C=N/Nc2nc3ccccc3o2)cc1	42.9	.	67.0*	.	.	-0.5
CCC(=O)Nc1nc2ccccc2n1Cc1ccc(Cl)cc1	-9.7	27.3	72.0*	-3.1	6.4	12.4
CS(=O)(=O)NCCNC(=O)c1cc(OCC(F)(F)F)ccc1OCC(F)(F)F	-15.9	78.0*	-2.1	2.1	3.8	2.0
N/C(=N\OC(=O)c1cccc(Br)c1)c1ccccn1	-74.0	.	71.8*	.	.	11.1
CC1=CN2C(=NC(=O)CC2(C)C(=O)N(CC(=O)NC2CCCC2)Cc2ccc(Cl)cc2)C=C1 (configuration not stated)	-11.6	.	8.3	.	.	0.1
CS(=O)(=O)c1nc(-c2ccc(F)cc2)cc(C(F)(F)F)n1	-40.5	29.9	-125.8	14.9	8.4	25.1*
Cc1ccc(C)c(-n2cc(-c3ccc(Cl)cc3)nc2SCC(=O)NC2CCS(=O)(=O)C2)c1 (configuration not stated)	6.0	9.1	-25.0	-3.4	0.4	-3.1
CCC(=O)Nc1c(C#N)c2nc3ccccc3nc2n1C1CCCCC1	2.4	-4.7	9.3	-2.2	3.0	-3.7
C(=N\Nc1ccc2nncn2n1)/c1ccccn1	-17.0	.	66.6*	5.7	1.6	14.8
CN(C)c1ccc(/C=C/c2nc3ccccc3s2)cc1	53.2	-13.7	81.1*	1.3	1.1	-0.5
Cc1cc(C(=O)N/N=C\c2cc(C(C)(C)C)ccc2O)n[nH]1	21.4	.	74.7*	.	.	8.8
O=[N+]([O-])c1cccc(-c2c[n+]3c(n2-c2ccccc2)SCC3)c1	-18.5	12.9	.	34.9*	65.0*	-0.2
COc1ccc(NS(=O)(=O)c2cc(NC(=O)c3cnc(C)cn3)ccc2N2CCCC2)cc1	-22.4	-24.3	-15.6	3.6	7.0	4.1
O=C1CC(NC2CCN(C(=O)c3cccc(F)c3)CC2)C(=O)N1 (configuration not stated)	-1.4	.	-9.0	.	.	2.1
O=C(Nc1ncc(Cc2cccc([N+](=O)[O-])c2)s1)c1ccco1	3.4	-46.8	-4.9	17.9	27.2*	6.1
